Laboratory results reported in PubChem BioAssay (Tox21).
Records with an inconclusive call do not appear. Active and inactive are the calls of the source. Calls come from the whole dose curve; as a rule, active = well fitted curve in the direction sought with a large enough effect in the repeat runs; inconclusive = weak or mixed curves; inactive = no such curve, though single readings can be large; an effect the other way counts as inactive or inconclusive.

Experiments:
[1] = qHTS RealTime-Glo MT Cell Viability Assay in HEK293 cells - 16 hour (AID 1224872); note: top concentration of the series differs between compounds; nearly all actives have a fitted effect of over 50% in size
Method in brief: (§1)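 Quantitative high-throughput screen of the Tox21 10K library in HEK293: cells and RealTime-Glo reagents plated together, compound added at 5 h, luminescence monitored through 40 h at 37 C.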

[2] = qHTS RealTime-Glo MT Cell Viability Assay in HepG2 cells - 8 hour (AID 1224873); note: nearly all actives have a fitted effect of over 55% in size
Method in brief: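 HepG2 cells (600/well) mixed with RealTime-Glo MT reagent, settled 5 h at 37 C/5% CO2 before compound addition. Nonlytic NanoLuc luminescence from viable-cell prosubstrate reduction read repeatedly during 40 h treatment at 37 C.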

[3] = qHTS RealTime-Glo MT Cell Viability Assay in HEK293 cells - 40 hour (AID 1224874); settings: RealTime-Glo luminescence; max response: stronger effect = lower value; note: nearly all actives have a fitted effect of over 50% in size
Method in brief: (§2)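 Luminescence readout at each listed time point; HEK293, 600 cells/well, RealTime-Glo MT reagent added with cells; compounds pinned (23 nL in DMSO) after 5 h at 37 C; continuous culture at 37 C.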

[4] = A CellTox Green Cytotoxicity Assay to monitor cytotoxicity in HEK293 cells - 24 hour (AID 1224875); note: series mostly up to about 77 µM; nearly all actives have a fitted effect of over 45% in size
Method in brief: (§3)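 Read-out: fluorescence of a cell-impermeant cyanine dye staining DNA of dead cells, proportional to cytotoxicity. HEK293, 600 cells/well with reagent, compound (23 nL DMSO) added after 5 h; reads at 0, 8, 16, 24, 32, 40 h.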

[5] = A CellTox Green Cytotoxicity Assay to monitor cytotoxicity in HepG2 cells - 16 hour (AID 1224876); note: nearly all actives have a fitted effect of over 45% in size
Method in brief: (§4)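 HepG2, 600 cells/well premixed w/ CellTox Green; 5 h settle, 37 C/5% CO2; pintool cpd add (DMSO); 37 C, 40 h; fluorescence read at 0, 8, 16, 24, 32, 40 h.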

[6] = qHTS RealTime-Glo MT Cell Viability Assay in HepG2 cells - 32 hour (AID 1224877); note: nearly all actives have a fitted effect of over 55% in size
Method in brief: (§5)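 Compound treatment began 5 h after plating HepG2 cells (600/well) with NanoLuc luciferase and prosubstrate. Plates stayed at 37 C for 40 h; luminescence was captured at six time points, 0 h through 40 h.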

[7] = A CellTox Green Cytotoxicity Assay to monitor cytotoxicity in HepG2 cells - 24 hour (AID 1224878); note: nearly all actives have a fitted effect of over 45% in size
Method in brief: as §4

[8] = A CellTox Green Cytotoxicity Assay to monitor cytotoxicity in HepG2 cells - 40 hour (AID 1224879); note: nearly all actives have a fitted effect of over 40% in size
Method in brief: as §4

[9] = A CellTox Green Cytotoxicity Assay to monitor cytotoxicity in HepG2 cells - 0 hour (AID 1224882); note: nearly all actives have a fitted effect of over 35% in size
Method in brief: as §4

[10] = A CellTox Green Cytotoxicity Assay to monitor cytotoxicity in HepG2 cells - 32 hour (AID 1224883); note: nearly all actives have a fitted effect of over 50% in size
Method in brief: as §4

[11] = qHTS RealTime-Glo MT Cell Viability Assay in HepG2 cells - 16 hour (AID 1224885); note: nearly all actives have a fitted effect of over 50% in size
Method in brief: as §5

[12] = qHTS RealTime-Glo MT Cell Viability Assay in HEK293 cells - 24 hour (AID 1224886)
Method in brief: as §1

[13] = qHTS RealTime-Glo MT Cell Viability Assay in HEK293 cells - 8 hour (AID 1224887)
Method in brief: as §2

[14] = A CellTox Green Cytotoxicity Assay to monitor cytotoxicity in HEK293 cells - 16 hour (AID 1224888); note: nearly all actives have a fitted effect of over 35% in size
Method in brief: as §3

[15] = qHTS RealTime-Glo MT Cell Viability Assay in HepG2 cells - 0 hour (AID 1224889); note: nearly all actives have a fitted effect of over 50% in size
Method in brief: as §5

[16] = A CellTox Green Cytotoxicity Assay to monitor cytotoxicity in HepG2 cells - 8 hour (AID 1224890); note: nearly all actives have a fitted effect of over 45% in size
Method in brief: as §4

[17] = qHTS assay to identify small molecule antagonists of the estrogen receptor alpha (ER-alpha) signaling pathway using the BG1 cell line in the presence of 0.1 nM 17-beta-estradiol - cell viability counter screen (AID 1259241); note: nearly all actives have a fitted effect of over 40% in size
Method in brief: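 Cytotoxicity counter-screen: live-cell protease activity measured by fluorescence (30 min reagent step) in the same wells. Cells were VM7Luc4E2 with endogenous ER-alpha and ERE-driven luciferase, treated 22 hr at 37C alongside 0.1 nM 17beta-estradiol final.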

[18] = qHTS RealTime-Glo MT Cell Viability Assay in HEK293 cells - 0 hour (AID 1224880)
Method in brief: as §2

[19] = A CellTox Green Cytotoxicity Assay to monitor cytotoxicity in HEK293 cells - 32 hour (AID 1224881); note: nearly all actives have a fitted effect of over 40% in size
Method in brief: as §3

[20] = A CellTox Green Cytotoxicity Assay to monitor cytotoxicity in HEK293 cells - 8 hour (AID 1224884); note: nearly all actives have a fitted effect of over 35% in size
Method in brief: as §3
% is set by controls: 0 for no effect and ±100 for the full control effect.

CCN[C@H]1C[C@H](C)S(=O)(=O)c2sc(S(N)(=O)=O)cc21
inactive: Potency [1] | outcome [2] | max response [3] -0.522% | outcome [4] | outcome [5] | Potency [6] | outcome [7] | Potency [8] | Potency [9] | Potency [10] | outcome [11] | Potency [12] | Potency [13] | outcome [14] | Potency [15] | outcome [16] | outcome [17]

Clc1cc(Cl)c(Cl)nc1Cl
inactive: Potency [1] | outcome [2] | max response [3] -11.7% | outcome [4] | outcome [5] | outcome [7] | Potency [8] | Potency [18] | outcome [19] | Potency [9] | Potency [10] | outcome [20] | outcome [11] | Potency [12] | Potency [13] | outcome [14] | Potency [15] | outcome [16] | outcome [17]

CC[N+](C)(CC)CCOC(=O)C1c2ccccc2Oc2ccccc21
inactive: Potency [1] | outcome [2] | max response [3] 3.05% | outcome [4] | outcome [5] | outcome [7] | Potency [8] | Potency [18] | outcome [19] | Potency [9] | Potency [10] | outcome [11] | Potency [12] | Potency [13] | outcome [14] | Potency [15] | outcome [16]

C[C@@H]1C[C@H]2[C@@H]3C[C@H](F)C4=CC(=O)C(Cl)=C[C@]4(C)[C@@]3(F)[C@@H](O)C[C@]2(C)[C@@]1(O)C(=O)CO
inactive: Potency [1] | outcome [2] | max response [3] -27.2% | outcome [4] | outcome [5] | outcome [7] | Potency [8] | Potency [18] | Potency [9] | Potency [10] | outcome [20] | outcome [11] | Potency [13] | outcome [14] | outcome [16] | outcome [17]

CO/N=C(\C(=O)N[C@@H]1C(=O)N2C(C(=O)O)=C(CSc3nc(=O)c(O)nn3C)CS[C@H]12)c1csc(N)n1
inactive: Potency [1] | outcome [2] | max response [3] 11.9% | outcome [4] | outcome [5] | outcome [7] | Potency [8] | Potency [18] | outcome [19] | Potency [9] | Potency [10] | outcome [20] | outcome [11] | Potency [12] | Potency [13] | outcome [14] | Potency [15] | outcome [16] | outcome [17]

FB(F)F
inactive: Potency [1] | outcome [2] | max response [3] -1.41% | outcome [4] | outcome [5] | outcome [7] | Potency [8] | Potency [18] | outcome [19] | Potency [9] | Potency [10] | outcome [20] | outcome [11] | Potency [12] | Potency [13] | outcome [14] | Potency [15] | outcome [16]

CCCCN1C=CN(C)C1
inactive: activity change, negative = cytotoxicity [1] 5.82% [at 15.8 µM] | viability change, negative = cytotoxic [2] 2.13% [at 15.8 µM] | max response [3] 9.09% | activity change [4] -7.42% [at 15.8 µM] | cytotoxicity increase [5] -14.5% [at 15.8 µM] | cytotoxicity [7] -16.6% [at 15.8 µM] | cytotoxicity increase [8] -22.4% [at 15.8 µM] | activity change, negative = cytotoxicity [18] 0.0716% [at 15.8 µM] | cytotoxicity increase [19] -9.11% [at 15.8 µM] | cytotoxicity [9] -12.1% [at 15.8 µM] | cytotoxicity increase [10] -19.6% [at 15.8 µM] | cytotoxicity increase [20] -6.47% [at 15.8 µM] | activity change, negative = cytotoxic [11] 3.26% [at 15.8 µM] | activity change, negative = cytotoxicity [12] 9.28% [at 15.8 µM] | activity change, negative = cytotoxicity [13] 5.36% [at 15.8 µM] | activity change [14] -9.59% [at 15.8 µM] | activity change, negative = cytotoxicity [15] 0.175% [at 15.8 µM] | cytotoxicity increase [16] -8.5% [at 15.8 µM] | activity change, negative = cytotoxicity [17] 0.391% [at 19 µM]

O=C(c1ccccc1)C1(O)CCCCC1
inactive: Potency [1] | outcome [2] | max response [3] -2.37% | outcome [4] | outcome [5] | outcome [7] | Potency [8] | Potency [18] | Potency [9] | outcome [11] | Potency [12] | Potency [13] | outcome [14] | Potency [15] | outcome [16] | outcome [17]

c1ccc(Cc2ccccc2)cc1
inactive: Potency [1] | outcome [2] | max response [3] -0.7% | outcome [4] | outcome [5] | Potency [6] | outcome [7] | Potency [8] | Potency [9] | Potency [10] | outcome [20] | outcome [11] | Potency [12] | Potency [13] | outcome [14] | Potency [15] | outcome [16] | outcome [17]

NC(=O)Cc1cccc2ccccc12
inactive: Potency [1] | outcome [2] | max response [3] 2.56% | outcome [4] | outcome [5] | Potency [6] | outcome [7] | Potency [8] | outcome [19] | Potency [9] | outcome [20] | outcome [11] | Potency [13] | outcome [14] | Potency [15] | outcome [16] | outcome [17]

C=C[Si](OC(C)=O)(OC(C)=O)OC(C)=O
inactive: Potency [1] | outcome [2] | max response [3] 4.65% | outcome [4] | outcome [5] | outcome [7] | Potency [8] | Potency [18] | outcome [19] | Potency [9] | outcome [20] | outcome [11] | Potency [12] | Potency [13] | outcome [14] | outcome [16] | outcome [17]

CNC(=O)Nc1ccc(Cl)c(Cl)c1
inactive: Potency [1] | outcome [2] | max response [3] -26.8% | outcome [4] | outcome [5] | Potency [6] | outcome [7] | Potency [8] | Potency [9] | Potency [10] | outcome [20] | outcome [11] | Potency [12] | Potency [13] | outcome [14] | Potency [15]
